The results in this text go back to PubChem BioAssay (NCATS).

Inconclusive results are not listed. Unmarked numbers belong to inactive results. Calls come from the whole dose curve; as a rule, active = well fitted cell-killing curve with a large enough effect; inconclusive = small, poorly fitted or top-dose-only effect; inactive = flat fitted curve, though single readings scatter.
% is set by controls: 0 for no effect and ±100 for the full control effect.

This assay in a line: Cell Viability - H-4-II-E (AID 543). Note: nearly all actives have a fitted effect of over 35% in size. To be noted: H-4-II-E rat hepatoma viability; series mostly up to 92.2 µM; activity change, negative = cytotoxic: at the top concentration. An excerpt:
NIH Chemical Genomics Center [NCGC]
NIH Molecular Libraries Screening Centers Network [MLSCN]
National Institutes of Environmental Health Sciences [NIEHS]
National Toxicology Program [NTP]
We have developed a 1536-well cell-based assay for quantitative high throughput screening (qHTS) against a number of cell lines to determine in vitro cytotoxicity of small molecules. This particular assay uses the H-4-II-E cell line which is derived from rat hepatoma.
NCGC Assay Protocol Summary:
The CellTiter-Glo luminescent cell viability assay (Promega) is a homogeneous method to measure the number of viable cells in culture. The end point readout of this assay is based on quantitation of intracellular ATP, an indicator of metabolic activity, using the luciferase reaction. Luciferase catalyzes the oxidation of beetle Luciferin to oxyluciferin and light in the presence of ATP. The luminescent signal is proportional to amount of ATP present.
Using the CellTiter-Glo luminescent cell viability assay, the amount of cellular ATP was measured in the H-4-II-E cell line with complete culture medium following compound treatment for 40 hours. The assay was performed in opaque white Kalypsys 1536-well plates. In the screen, tamoxifen and doxorubicin were used as positive controls. Library compounds were measured for their ability to cause acute toxicity in the cell line, as reflected by a decrease in intracellular ATP levels, in a concentration-dependent manner. […] AC50 values were determined from concentration-response data modeled with the standard Hill equation.
qHTS protocol fo CellTiter Glo H-4-II-E cellular assay
[Step] [Parameter] [Value] [Description]
1. Reagent; 5 uL; 1500 H-4-II-E cells/well
2. Time; 5 hr; 37 °C incubation
4. Controls; 23 nL; Tamoxifen 0.34 uM to 100 uM & Doxorubicin 0.02 nM to 100 uM
5. Time; 40 hr; 37 °C incubation
6. Reagent; 5 uL; CellTiter Glo reagent
7. Time; 20 min; Room Temperature
8. Detection; Luminescence; Viewlux plate reader
Keywords: cell viability, cytotoxicity, H-4-II-E cell line, luminescence, NTPHTS, NTPHTS_NCGC, NIEHS, EPA, DSSTox, MLSMR, MLSCN, NIH Roadmap, qHTS, NCGC
Take `ClCC(Cl)CCl`: the “activity change, negative = cytotoxic” value was -1.85%.

On to `C=CCO`, for which the “activity change, negative = cytotoxic” value was -5.54%.

Turning to `O=[N+]([O-])c1cccc(O)c1`, the “activity change, negative = cytotoxic” value is -7.2%. For `CNC(=O)O/N=C/C(C)(C)S(C)=O` (stereo not given), the “activity change, negative = cytotoxic” value was -1.41%. Consider `OCCOCCO`, for which the “activity change, negative = cytotoxic” value is -6.45%. Consider `CC(C)(C)c1ccccc1O`, for which the “activity change, negative = cytotoxic” value was -1.51%. In the case of `CCOP(=S)(OCC)SCCSCC` it was 2.12%. Then `C=COC(C)=O`, with 3.78%; and `O=C(Cl)c1ccccc1F`, with -14.6%; and `Cc1ccc(N)cc1Cl`, with -3.93%. With `c1ccoc1`, the “activity change, negative = cytotoxic” value was -4.94%. For the compound `O=[N+]([O-])c1cc(Cl)c(Cl)c(Cl)c1`, the “activity change, negative = cytotoxic” value is -19.9%. In the case of `CC(C#N)CCC#N` (stereo not given), the “activity change, negative = cytotoxic” value was -5.17%. On to `O=[N+]([O-])c1cccc2c([N+](=O)[O-])cccc12`, for which the “activity change, negative = cytotoxic” value was -1.99%. In the case of `CC(C)[C@]12CC(=O)[C@H](C)[C@H]1C2` it was -2.02%; in that of `Cl/C=C/Cl`, -11.3%; in that of `C=CCBr`, 2.35%. Regarding `O=C(O)C(Cl)Br` (stereo not given), the “activity change, negative = cytotoxic” value is 1.96%. Then `Cl/C=C/CCl`, with -5.03%. Regarding `OCCBr`, the “activity change, negative = cytotoxic” value was -3.6%. Then `CCCCCOC(=O)c1ccccc1C(=O)OCCCCC`, with -2.64%; and `Clc1ccc(C(Cl)(Cl)Cl)cc1Cl`, with -3.12%; and `[O-][Cl+2]([O-])O`, with 0.408%. In the case of `N#CCCC#N`, the “activity change, negative = cytotoxic” value was -2%. Then `Oc1cc(Cl)ccc1Cl`, with -0.305%.

As to `Cc1cc(C)cc(OP(=O)(Oc2cc(C)cc(C)c2)Oc2cc(C)cc(C)c2)c1`, the “activity change, negative = cytotoxic” value is -25%.

As to `[O-][Cl+]O`, the “activity change, negative = cytotoxic” value is 7.82%.

With `CC(Cl)CCl` (stereo not given), the “activity change, negative = cytotoxic” value was 5.19%. In the case of `CSSC` it was -11.2%; in that of `COc1ccccc1N`, 2.17%; in that of `O=[N+]([O-])CCO`, -7.26%. On to `N#C/C(N)=C(/N)C#N`, for which the “activity change, negative = cytotoxic” value was -24.8%. In the case of `CC(C)CC(C)N` (stereo not given), the “activity change, negative = cytotoxic” value is 0.217%. `O=C(O)C(Br)Br`: the “activity change, negative = cytotoxic” value was -5.3%. Turning to `Cc1cccc(C)c1N`, the “activity change, negative = cytotoxic” value is -2.34%. Consider `Cc1ccc2c(C)cccc2c1`, for which the “activity change, negative = cytotoxic” value was -3.37%.

Regarding `Clc1ccc(Cl)c(Cl)c1`, the “activity change, negative = cytotoxic” value is 2.04%.

With `CCSC(=O)N1CCCCCC1`, the “activity change, negative = cytotoxic” value is 2.29%.

On to `ClC(Br)Br`, for which the “activity change, negative = cytotoxic” value is -1.25%.

Regarding `CCCCOC(=O)c1ccccc1N`, the “activity change, negative = cytotoxic” value was -4.29%.
